Data from PMC13494018.

B1: design_609_7ee6ce64-4629-41e8-bcb4-ba0da017284d_1084_dldesign_0_cycle1_af2pred (protein)
chain: SEKEKEEVLKEAKEVLEKAKKAAEELGDEEAVKRMERRLKRAEEGNLQDAEAALESGKHALENAKKKLKEKEKAA
B2: design_609_7ee6ce64-4629-41e8-bcb4-ba0da017284d_2040_dldesign_0_cycle1_af2pred (protein)
chain: EEEEKEKKAKELEKEAVKHREEAFDKIAEGKLEEAKELAEKIRELAKKLEELGEEAKPLADRARKGARAVERLIEAAE
B3: design_609_7ee6ce64-4629-41e8-bcb4-ba0da017284d_2006_dldesign_0_cycle1_af2pred (protein)
chain: EKLLGEGYADIIVDNTKSVIAADPSKAEEYVETNKAKGLARAEKIKDTEAGKVLKEKVEKEAEKLLAEAKKAKAAAEAAA
B4: design_609_7ee6ce64-4629-41e8-bcb4-ba0da017284d_1790_dldesign_0_cycle1_af2pred (protein)
chain: NEADKEVEELTKKIKELTKKAKEALEKGNIEEAKKYAEEAMKAIKKAREIAPKASKELQKEASKAAAEAYEVYAEVEFKSK
B5: design_609_7ee6ce64-4629-41e8-bcb4-ba0da017284d_1936_dldesign_0_cycle1_af2pred (protein)
chain: SASEKTKEYLKKNDELGKKAAELSLKDEEKGLALAEKDVYIAIKASAILYKKGDEKALEHAKKFKEVAFKMLDE
B6: design_609_7ee6ce64-4629-41e8-bcb4-ba0da017284d_1728_dldesign_0_cycle1_af2pred (protein)
chain: EAEKQALADAAKAAEKAAKAAKESPEKGAKAAKELAKAYPEVAKAANAAARYIEELGEEGVDAAEEILKHAIKTLKAKAAAL
B7: design_609_7ee6ce64-4629-41e8-bcb4-ba0da017284d_1726_dldesign_0_cycle1_af2pred (protein)
chain: AAAEEIAKAKAVYDKRKAKAQEYEKKGDYKGAANEYDIAAAQLGMAAAGLSPEAAAVAKALAEEAKKLAEEAEKKLAE
B8: design_609_7ee6ce64-4629-41e8-bcb4-ba0da017284d_1721_dldesign_0_cycle1_af2pred (protein)
chain: SKLEEDKKKAEELKKEAEKLAEEAAKTTPEEAKKLRKELREKAKKVAEEVSPEIAKKVAEIAHEAQQKIAEAMQEIKK
B9: design_609_7ee6ce64-4629-41e8-bcb4-ba0da017284d_1121_dldesign_0_cycle1_af2pred (protein)
chain: SKEEAIKNIRELRRELREVAEEAMKEVSEEDAKKVRELASKASGKLAEERGLAVSKPELAEEALKNAKEIAEKAIEEVKKIAEKAKK
B10: design_609_7ee6ce64-4629-41e8-bcb4-ba0da017284d_1108_dldesign_0_cycle1_af2pred (protein)
chain: MQEAIDYVKKKGSELIDKLVDDLAAGEEKDDPKIAKEVLEKLEELEKEAKKLSEEAAEEAKKAIETAKRIASNA
B11: design_609_7ee6ce64-4629-41e8-bcb4-ba0da017284d_1016_dldesign_0_cycle1_af2pred (protein)
chain: AAADAKAKFDVAFLAAELRASARAAAKANPAAAPAVVDAAAERLRAAGAAGTPEAAAYADAAIARERAWAAAAAAA
B12: design_609_7ee6ce64-4629-41e8-bcb4-ba0da017284d_1088_dldesign_0_cycle1_af2pred (protein)
chain: NKSKEYSDAMKELVRAAKEAAAAADALGAAKGDPALAQAIKAELEKLVFEAADGDIETAKKLAEEAKKLKEAAEKALA
B13: design_609_7ee6ce64-4629-41e8-bcb4-ba0da017284d_1780_dldesign_0_cycle1_af2pred (protein)
chain: MEQAELRREMVRLVREAGRILEEKAPEYPEAKEAIELLRKAVFLAGDKEKAPEALELLKKAAEIAKEIDPEAAELIKEALELAKKWKE
B14: design_609_7ee6ce64-4629-41e8-bcb4-ba0da017284d_2027_dldesign_0_cycle1_af2pred (protein)
chain: MTPEELLAKIKELAKKAKEAKDEKEAKKYLEEAKAAAAELKANGTPETAKQASAAVAEAYENYAEAVFKIK
B15: design_609_7ee6ce64-4629-41e8-bcb4-ba0da017284d_1584_dldesign_0_cycle1_af2pred (protein)
chain: MNVEEAKKEAKEIRDETIAKMKAAKTPEEVAAVAHEGLQKLAEGAYKFKSNKEAEKIYEEARKEVIDAAREIAAALEAAA
B16: design_609_7ee6ce64-4629-41e8-bcb4-ba0da017284d_914_dldesign_0_cycle1_af2pred (protein)
chain: AEAEELVEKAEERYKKLKERAEKAIKEGNKNELLAVSEAAKHAAEQAEKLAPKTGEKGKEVAKKFKELSKKAEETAKK
B17: design_609_7ee6ce64-4629-41e8-bcb4-ba0da017284d_960_dldesign_0_cycle1_af2pred (protein)
chain: DEEAYKKAKERGKKLEEKAKASNAYSAAAYYEAAYESYLQAAKQVRPELAKELKKAAEEAKAKAEEKYAEVAA
B18: design_609_7ee6ce64-4629-41e8-bcb4-ba0da017284d_1124_dldesign_0_cycle1_af2pred (protein)
chain: MAEAFEFTAEGLRLLAEEKSPEEAEKYNELAEKFEELAERARTGTPEDAKAAREEGNKLVKENSELVFEAKEYKTEKDYEELK
B19: design_609_7ee6ce64-4629-41e8-bcb4-ba0da017284d_1405_dldesign_0_cycle1_af2pred (protein)
chain: DLKKKIEAEAGKSYAEGVAESAAKIIAEIDPEIAPEYAEKVKKELTALAEKLADKSLETVYKEAKAIAKKVIEEAKKKK
B20: design_609_7ee6ce64-4629-41e8-bcb4-ba0da017284d_1354_dldesign_0_cycle1_af2pred (protein)
chain: AVAAAKAAAAKDAEEVNKLKFEAVDGDAETVEAVMKEVKARREEWLAKAKADPAAKAVYEAAAEGMDKTEKALQSVLDALKKN
B21: design_609_7ee6ce64-4629-41e8-bcb4-ba0da017284d_1185_dldesign_0_cycle1_af2pred (protein)
chain: KSEESKKEAEAAAKAAGEAMAKATGDKATADALAKAMLDALKAGDEAAAVAKRNEAAAIALAADPALAMDVLAEGKAAIVYAKK
B22: design_609_7ee6ce64-4629-41e8-bcb4-ba0da017284d_1996_dldesign_0_cycle1_af2pred (protein)
chain: AAAATAHEAIQTSTEAAEKLKKGKTEEDKELGKEIEEKRKELSRRAAEAQKEGPEAAKKAVAELAKFAEEAKKIAEEREKKRK
B23: design_609_7ee6ce64-4629-41e8-bcb4-ba0da017284d_985_dldesign_0_cycle1_af2pred (protein)
chain: SEEVLELGEREAERLKEAGASNRSIGLVLFLAEEAAEGNLEAAEGIFRAARREAEREKEKNPEVGELLEEALERLRKAAE
B24: design_609_7ee6ce64-4629-41e8-bcb4-ba0da017284d_900_dldesign_0_cycle1_af2pred (protein)
chain: GKEMVDKYSKERKKIAEAAKLAKEGKENPETFEKKAEEALKIAEEAAKEGDEGIKFQAENLKAYIEKLRKEK
B25: design_609_7ee6ce64-4629-41e8-bcb4-ba0da017284d_962_dldesign_0_cycle1_af2pred (protein)
chain: AEAEVKAAIEELKAESEKIVEEAKKEMEKHKEDPKKVEEIRKEALKKIRELAKEVAEKTGDWKGASAVVHEAYEKLNEAYKEAIEKAK
B26: design_609_7ee6ce64-4629-41e8-bcb4-ba0da017284d_1161_dldesign_0_cycle1_af2pred (protein)
chain: GSEEARKLQEEFGEALRRFTAAGRRLVETGREVGERTGDPEIEERARRVAEEGNRRRLEALDAGDVEAILAVADELERATEELL
B27: design_609_7ee6ce64-4629-41e8-bcb4-ba0da017284d_1135_dldesign_0_cycle1_af2pred (protein)
chain: SAALEHLVESLIENSTKAAEEGTPEVAKLLNAAAAAAKAGDLETALKLADQALALSPPNINVTLARSDARNALELAKK
B28: design_609_7ee6ce64-4629-41e8-bcb4-ba0da017284d_1105_dldesign_0_cycle1_af2pred (protein)
chain: DALKEAAEIAAKARELAAELDYLAKKSSPELGKKYAAYAERLRKAVRETRETGVEGAEKTRKELEEVEKEVKEL
B29: design_609_7ee6ce64-4629-41e8-bcb4-ba0da017284d_1771_dldesign_0_cycle1_af2pred (protein)
chain: KKEEALNYASEMRAYLIGAAAASKLPQAPQLEAEAREKAEKVGELLSPEVAKKIKELTEQAIAGTPEERKALAREIAELVKKAVEE
B30: design_609_7ee6ce64-4629-41e8-bcb4-ba0da017284d_1733_dldesign_0_cycle1_af2pred (protein)
chain: SEKDKAIMEATFHANGALNLADVGGDKKEIEKEAKLAKEHAEKAAKLSSKEEGAKILEYVEKKVKEVEEKLKKL
B31: design_609_7ee6ce64-4629-41e8-bcb4-ba0da017284d_1351_dldesign_0_cycle1_af2pred (protein)
chain: AAAAAAEAARAAAAAAAVAAAAEAKTAEVAKADPSAAPYYADAAGIVVDSAAAALAAAPGAEAAAIAARGVRTINRLAESTIEAIKRR
B32: design_609_7ee6ce64-4629-41e8-bcb4-ba0da017284d_1964_dldesign_0_cycle1_af2pred (protein)
chain: SKESRLRRAKALAEEAIKLLEEGEYAWAAALLRAAAREAERAGNEEAAKLLREAAELAAKSALEGPKYKEEALRLAKEALEILEKE
B33: design_609_7ee6ce64-4629-41e8-bcb4-ba0da017284d_1172_dldesign_0_cycle1_af2pred (protein)
chain: MEEVEAFKKEAQKKLDEAVEYALSISDIEKSKKVADLMSEMGKHYSEAYKAMESGEKLEEAKKNIEKAEEYYKKAKEIAEEDEKKKKE
B34: design_609_7ee6ce64-4629-41e8-bcb4-ba0da017284d_1630_dldesign_0_cycle1_af2pred (protein)
chain: AAGAAAVAAASKARGEALFELAAKAKFGTEEEAKEAEAKRKALTAAAKAVKAAAGTADAAAVATAARAQAEAIL
B35: design_609_7ee6ce64-4629-41e8-bcb4-ba0da017284d_1938_dldesign_0_cycle1_af2pred (protein)
chain: EEELKKLIEEHMEKLAKEAEKADPEVGKEVKEALKKAKKLNVGEAISLFLSTGARAAKEIGKKDPEKGKKVKEIVDKALDEIFSK
B36: design_609_7ee6ce64-4629-41e8-bcb4-ba0da017284d_1000_dldesign_0_cycle1_af2pred (protein)
chain: GKAIEAQKLVADAFAKYRKGKANPETYEEDKAEARELLREALELDFESAKETAKFLAELAKWQNPEAGKEFAALVEEVIAEVA
B37: design_609_7ee6ce64-4629-41e8-bcb4-ba0da017284d_1401_dldesign_0_cycle1_af2pred (protein)
chain: ALAALLEGLAKAAVIVARGIRRAARYAGDPRKAGFAFIVAGEQAFLVGRADPNPVAAAVLWLTGVLLIAIGLAIEAS
B38: design_609_7ee6ce64-4629-41e8-bcb4-ba0da017284d_1448_dldesign_0_cycle1_af2pred (protein)
chain: AEEEARKERLEAAKKELNELRLKAADSGDAEKALEYAKQAEAVAEKAGIPEDGEKAARVIRSIAEALKKN

molecular target: VTCN1, Q7Z7D3
Sequence (Q7Z7D3 whole entry): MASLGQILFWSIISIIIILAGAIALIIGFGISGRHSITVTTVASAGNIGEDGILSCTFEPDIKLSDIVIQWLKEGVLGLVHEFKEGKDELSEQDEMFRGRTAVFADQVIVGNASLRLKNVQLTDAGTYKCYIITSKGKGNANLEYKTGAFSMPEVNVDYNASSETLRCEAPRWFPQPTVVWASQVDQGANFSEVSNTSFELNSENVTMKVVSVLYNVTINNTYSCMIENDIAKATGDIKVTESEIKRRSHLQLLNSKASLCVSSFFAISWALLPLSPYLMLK

Binding in a display sort, inactive:
B1 not found
B2 not found
B3 not found
B4 not found
B5 not found
B6 not found
B7 not found
B8 not found
B9 not found
B10 not found
B11 not found
B12 not found
B13 not found
B14 not found
B15 not found
B16 not found
B17 not found
B18 not found
B19 not found
B20 not found
B21 not found
B22 not found
B23 not found
B24 not found
B25 not found
B26 not found
B27 not found
B28 not found
B29 not found
B30 not found
B31 not found
B32 not found
B33 not found
B34 not found
B35 not found
B36 not found
B37 not found
B38 not found
